Screening data as filed in PubChem BioAssay.
Compounds with a hit are over-represented: about 6.2% of the library has one in this group of screens.
KB-3-1 tox: qHTS assay for MDR1-selective chemotherapeutics: Primary screen using the parental adenocarcinoma cell KB-3-1. KB-3-1 viability, CellTiter-Glo ATP luminescence, 72 h. Potency, µM (highest dose often 46.1 µM), actives largely listed as cytotoxic. actives 1.4% (n = 400,000); also: nearly all actives have a fitted effect of over 60% in size
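Parental KB-3-1 adenocarcinoma cells in phenol-red-free DMEM with 10% FBS were pin-treated with compounds at several concentrations, incubated 72 h at 37 °C, and viability read by CellTiter-Glo luminescence; concentration-effect curves were fitted after normalization.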
KB-V1 MDR tox: qHTS assay for MDR1-selective chemotherapeutics: Primary screen using the drug-selected MDR subline cells KB-V1; KB-V1 MDR cells viability, CellTiter-Glo, 72 h; Potency, µM (highest dose often 46.1 µM), actives largely listed as cytotoxic; actives 3.4% (n = 400,000); also: nearly all actives have a fitted effect of over 60% in size
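qHTS viability screen in drug-selected KB-V1 MDR cells: 72 h compound treatment at 37 degrees C, ATP luminescence end point.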
ATXN2 expr inh: Primary qHTS for Inhibitors of ATXN expression; HEK-293 ATXN2-luciferase reporter, luminescence, 24 h; Potency, µM (titrated, usually from 57 µM), most hits filed as inhibitors; actives 0.72% (n = 360,000); AID 1745845, 2022; also: nearly all actives have a fitted effect of over 55% in size
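qHTS (up to 57 uM final) was run with 24 h compound exposure of reporter cells at 37 °C. Each well was multiplexed: SteadyGlo luminescence measured ATXN2-luciferase expression after a fluorogenic Gly-Phe-AFC viability readout (25 uM final).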
S2 tox: Viability Counterscreen for Primary qHTS for Inhibitors of ATXN expression. Potency, µM (series often up to 56.7 µM), hits mostly cytotoxic. actives 0.49% (n = 400,000). S2 cells (HEK-293 line with an ATXN2-luciferase reporter) viability, CellTiter-Fluor protease fluorescence, 24 h; also: nearly all actives have a fitted effect of over 40% in size
HT1080NT lethal: qHTS for induction of synthetic lethality in tumor cells producing 2HG: qHTS for the HT-1080-NT fibrosarcoma cell line. HT-1080-NT fibrosarcoma viability, CellTiter-Glo ATP luminescence, 48 h. AID 686970, 2013. Potency, µM (highest dose often 46.1 µM), hits mostly cytotoxic. actives 1.6% (n = 360,000);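 also: NT is the 2HG producing partner of a matched IDH1 knockdown line; nearly all actives have a fitted effect of over 55% in size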
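A 48-hour cytotoxicity screen used HT-1080-NT cells plated 2 hours before compound delivery. ATP-based CellTiter-Glo luminescence measured viability, normalized to DMSO and no-cell controls.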
HT1080 IDH1KD tx: qHTS for induction of synthetic lethality in tumor cells producing 2HG: qHTS for the HT-1080-IDH1KD cell line; Potency, µM (doses to about 46.1 µM), usual class: cytotoxic; actives 2% (n = 360,000); HT-1080 IDH1 knockdown viability, ATP luminescence, 48 h
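Assay cells: HT-1080 with IDH1 knockdown, 750 per well, RPMI/5% FBS. Exposure: 48 h at 37 °C following 2 h pre-incubation. Read: CellTiter-Glo luminescence; fitted concentration-response, curve class assigned.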
Of the large screens only hits and unclear results are named; the others gave an inactive call. Calls follow the shape of the dose curve; as a rule, active = well fitted curve in the direction sought with a large enough effect; inconclusive = small, poorly fitted or top-dose-only effect, or another doubt; inactive = no such curve, though single readings can be large; an effect the other way counts as inactive or inconclusive.

COc1ccc(-c2onc(C)c2C)cc1S(=O)(=O)NCC1CCN(Cc2cc(C)ccc2C)CC1	none (no result: ATXN2 expr inh, S2 tox, HT1080NT lethal, HT1080 IDH1KD tx)
CC(C)(C)OC(=O)N1CCC(c2c(C(=O)NCCN3CCOCC3)cnn2-c2cccc(F)c2)CC1	none (no result: HT1080NT lethal, HT1080 IDH1KD tx)
COc1cc(C(=O)O/N=C2\C=CC(=O)C(C)=C2)cc(OC)c1OC	KB-3-1 tox inconclusive, KB-V1 MDR tox inconclusive, S2 tox inconclusive, HT1080NT lethal 23.1µM, HT1080 IDH1KD tx inconclusive
COc1cc(OC)cc(C(=O)N/N=C/c2ccc(OC)c(COc3ccc4ccccc4c3)c2)c1	KB-3-1 tox inconclusive, KB-V1 MDR tox inconclusive, HT1080NT lethal inconclusive, HT1080 IDH1KD tx 21µM
Cc1ccc(Cn2c(-c3ccccc3)nc3ccccc32)cc1	S2 tox inconclusive (no result: HT1080NT lethal, HT1080 IDH1KD tx)
Cc1cc(NS(=O)(=O)c2ccc(NC(=S)NC(=O)c3ccccc3)cc2)no1	none
Cc1cccc(N2C(=O)CN(Cc3sccc3C)C2=S)c1	KB-3-1 tox inconclusive, KB-V1 MDR tox 23.1µM
CC(=O)c1cccc(-c2ccnc3c2CC(C(=O)NCc2ccco2)O3)c1 (centres undefined)	KB-3-1 tox 1.2µM, KB-V1 MDR tox 0.92µM, S2 tox inconclusive, HT1080NT lethal inconclusive, HT1080 IDH1KD tx 1.3µM
COC(=O)c1ccc(C(=O)OC)c(NC(=O)c2cnn3c(C(F)F)cc(-c4ccccc4)nc23)c1	none (no result: HT1080NT lethal, HT1080 IDH1KD tx)
Cc1ccc(NC(=O)c2cccc(N3C(=O)C4C5CCC(C5)C4C3=O)c2)c(C)c1 (centres undefined)	KB-V1 MDR tox 4.1µM, S2 tox inconclusive
CCN(CC)CCCNC(=O)c1nn(-c2ccc(OC)c(Cl)c2)c(=O)c2c1c1ccccc1n2C	none (no result: HT1080NT lethal, HT1080 IDH1KD tx)
CC[C@@H]1CCC[C@@H](O)[C@@H](C)C(=O)O[C@H](C)[C@@H](C)C/C=C(C)/C(OC)=C\C(=O)N(C)C([C@@H](C)CC)C(=O)N(C)[C@@H](C(C)C)C(=O)N(C)[C@@H](COC)C(=O)N2CCC[C@H]2C(=O)N(C)[C@@H](C(C)C)C(=O)N2CCC[C@H]2C(=O)O1 (some centres undefined)	KB-3-1 tox inconclusive, KB-V1 MDR tox 1.84µM, ATXN2 expr inh inconclusive, S2 tox inconclusive, HT1080NT lethal inconclusive, HT1080 IDH1KD tx inconclusive
CC1(C)OC(=O)C2(Cc3ccc(Cl)cc3N3CCCCC32)C(=O)O1 (centres undefined)	none (no result: ATXN2 expr inh, S2 tox, HT1080NT lethal, HT1080 IDH1KD tx)
CC(C)(C)OC(=O)N1CCC(c2c(C(=O)NCC3CCN(C4CCCC4)C3)cnn2-c2ccccc2)CC1 (centres undefined)	KB-V1 MDR tox inconclusive
Cc1ccc(SCCC(=O)NCc2ccncc2)cc1	KB-V1 MDR tox inconclusive
COc1ccc(/C=N\NC(=O)c2ccccc2F)cc1COc1ccc(F)cc1F	KB-3-1 tox 5.2µM, KB-V1 MDR tox inconclusive, S2 tox inconclusive, HT1080NT lethal 2.3µM, HT1080 IDH1KD tx 2.3µM
CCc1ccc(NC(=O)c2ccc3c(c2)c(C)c(C)n3Cc2ccccc2)cc1	KB-3-1 tox inconclusive, KB-V1 MDR tox 8.2µM (no result: ATXN2 expr inh, S2 tox, HT1080NT lethal, HT1080 IDH1KD tx)
CN(C)c1ccc(C=O)c(O)c1	none (no result: ATXN2 expr inh, S2 tox, HT1080NT lethal, HT1080 IDH1KD tx)
CCOc1cccc2sc(N(CCN(C)C)C(=O)c3cc4ccccc4cc3OC)nc12	ATXN2 expr inh 20µM, S2 tox inconclusive, HT1080NT lethal inconclusive, HT1080 IDH1KD tx 20.6µM
O=C(Nc1nc2ccccc2[nH]1)C1CCN(C(=O)c2ccc(F)cc2)CC1	none
NC(=O)c1cccc(-c2ccnc3c2CC(C(=O)NCc2ccco2)O3)c1 (centres undefined)	KB-3-1 tox 6.5µM, HT1080NT lethal inconclusive, HT1080 IDH1KD tx 4.1µM
O=S(=O)(O)c1cccc2c(N=Nc3ccc(O)c4ncccc34)cccc12	S2 tox inconclusive
Cc1ccc(C)c(NC(=O)CCCn2c(C)c3cnn(-c4ccccc4)c(=O)c3c2C)c1	none (no result: HT1080NT lethal, HT1080 IDH1KD tx)
COc1ccccc1C1CN(CC(=O)N2CCC(N3CCOCC3)CC2)Cc2ccccc2O1 (centres undefined)	none (no result: KB-3-1 tox, KB-V1 MDR tox, ATXN2 expr inh, HT1080NT lethal, HT1080 IDH1KD tx)
COc1cc(C(O)c2nc(-c3ccc4ccccc4c3)cs2)ccc1F (centres undefined)	KB-V1 MDR tox inconclusive, HT1080NT lethal 23.1µM, HT1080 IDH1KD tx inconclusive
CNc1cc(-n2nc(C)cc2-c2ccccc2)ncn1	none
COc1ccc(N=C2S/C(=C\c3ccco3)C(=O)N2CC(C)C)cc1	none
Cc1ccc(O)c(-c2cc(-c3ccccc3F)[nH]n2)c1	KB-3-1 tox inconclusive, S2 tox inconclusive, HT1080NT lethal 23µM, HT1080 IDH1KD tx 21µM
Cc1ccc2c(Br)cc(Br)c(O)c2n1	ATXN2 expr inh 6.3µM, S2 tox inconclusive (no result: KB-3-1 tox, KB-V1 MDR tox, HT1080NT lethal, HT1080 IDH1KD tx)
COc1cc2nc(CN(CCO)C3CS(=O)(=O)CC3O)nc(N3CCCCC3)c2cc1OC (centres undefined)	none (no result: KB-3-1 tox, KB-V1 MDR tox, ATXN2 expr inh, HT1080NT lethal, HT1080 IDH1KD tx)
C=CC[n+]1c(/C=C/c2ccc(OC(C)=O)c(OC)c2)ccc2ccccc21	KB-3-1 tox inconclusive, S2 tox 16µM, HT1080NT lethal inconclusive, HT1080 IDH1KD tx inconclusive (no result: ATXN2 expr inh)
CCOC(=O)COc1ccc(C)cc1C(=O)c1ccn2nc(-c3ccc(C)cc3)cc2n1	none (no result: HT1080NT lethal, HT1080 IDH1KD tx)
CCCCCOC(=O)c1[nH]c2c(c1C)C(=O)C(C(=O)OC)C(C)C2 (centres undefined)	KB-3-1 tox inconclusive, KB-V1 MDR tox 18µM
Cc1cccc(NC(=O)CN2C(=O)C3(SCC(=O)N3c3ccccc3)c3ccccc32)c1 (centres undefined)	KB-V1 MDR tox inconclusive (no result: HT1080NT lethal, HT1080 IDH1KD tx)
COc1cccc(CNC(=O)c2nn(-c3ccc(C)cc3)c(=O)c3c2c2ccccc2n3C)c1	none (no result: HT1080NT lethal, HT1080 IDH1KD tx)
Cn1cc([N+](=O)[O-])c(C(=O)Nc2ccn(Cc3c(F)c(F)cc(F)c3F)n2)n1	KB-V1 MDR tox inconclusive, HT1080NT lethal 7.08µM, HT1080 IDH1KD tx 6.31µM
CCOC(=O)c1cnc(-n2cc(C)cn2)nc1NCc1ccc2c(c1)OCO2	KB-V1 MDR tox 4.1µM
